Assay outcomes from PubChem.
Coupling enz: counter-screen for Giardia aldolase inhibitors: coupling enzyme system. coupling enzyme system counterscreen, AmpLite Red fluorescence. activity change, negative = inhibition, % at 58.2 µM, hits read low. 290,000 tested, 0.67% active. AID 2472; in the data active = activity change below about -30%
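Final compound at 57.5 uM, incubated 10 min at RT with coupling enzyme reagent (glyceraldehyde-3-phosphate), then 20 min with substrate and AmpLite Red detection. Fluorescence read at 525/598 nm; tests interference with the coupling assay, not aldolase inhibition.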
Tau fibril FP: blocks human tau fibril formation measured by polarization | K18 P301L tau heparin fibrillization, Alexa594 FP, 6 h | Potency, µM (series often up to 57.7 µM), inactives show at the highest dose activity, negative = inhibition, hits mostly inhibitors | P10636 | 280,000 tested, 0.39% active; note: potency is the fitted concentration of half-maximal effect; nearly all actives have a fitted effect of over 55% in size
Target sequence (P10636 561-689 P618L limits assumed): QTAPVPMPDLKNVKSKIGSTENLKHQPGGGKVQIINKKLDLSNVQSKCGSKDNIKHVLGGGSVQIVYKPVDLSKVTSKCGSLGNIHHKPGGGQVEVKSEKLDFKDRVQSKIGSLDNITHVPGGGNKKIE
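Human K18 P301L fragment (15 uM unlabeled plus 0.24 uM Alexa 594-labeled) in 100 mM sodium acetate pH 7 with compound, aggregation induced by 20 uM heparin for 6 hr at 37 C. ThT (30 uM) added for 1 hr, then Alexa 594 FP read.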
Tau ThT inhib: blocks human tau fibril formation measured by thioflavin T; Potency, µM (series often up to 57.4 µM), for inactives: top-dose activity, negative = inhibition, actives largely listed as inhibitors; P10636; AID 1460; recombinant tau K18 P301L, heparin-induced fibrillization, ThT fluorescence; 270,000 tested, 2.1% active; note: potency is the fitted concentration of half-maximal effect; nearly all actives have a fitted effect of over 55% in size
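Heparin-induced fibrillization of the P301L-mutant K18 repeat-domain fragment of human tau was followed by ThT binding in quantitative high-throughput format.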
Tau fluor cs: counter-screen for tau fibril formation inhibitors | tau K18 P301L Alexa594 fluorescence, heparin fibrillization | Potency, µM (doses to about 57.7 µM), for inactives: top-dose activity change, negative = decrease | 280,000 tested, 0.93% active; note: potency is the fitted concentration of half-maximal effect; nearly all actives have a fitted effect of over 55% in size
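Human tau K18 P301L (15 uM unlabeled, 0.24 uM Alexa 594-labeled) in 100 mM sodium acetate pH 7 with 20 uM heparin, 6 hr at 37 C. ThT 30 uM added, 1 hr ambient; Alexa 594 FP and total fluorescence read at 555/632 nm.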
* hit, by the source's call; [ ] = another dose, or the depositor's remark. Sampled rows, rich in hits. Any-hit rate of the full collection: about 2.7%. Unless noted, calls come from the whole dose curve; as a rule, active = well fitted curve in the direction sought with a large enough effect; inconclusive = small, poorly fitted or top-dose-only effect, or another doubt; inactive = no such curve, though single readings can be large; an effect the other way counts as inactive or inconclusive. % is set by controls: 0 for no effect and ±100 for the full control effect.

What do the screens show for `COc1ccccc1Cc1nc2ccccc2nc1SCC(=O)NCc1ccccc1Cl`?
Tau fibril FP: -0.1%; Tau ThT inhib: 5.1%; Tau fluor cs: -3.6%

Results for COc1ccc(OCc2cc(C(=O)N(C)C3CCOCC3)no2)c2ccccc12 ?
Coupling enz: -36.8*

Results for CC(C)(C)c1cc(NCc2ccccn2)n2ncc(-c3ccc(Cl)cc3)c2n1 ?
Coupling enz: -5.1; Tau fibril FP: inconclusive; Tau ThT inhib: inconclusive; Tau fluor cs: inconclusive

How did CCCCC(=O)OC1=C(C(=O)c2ccccc2)N(C)S(=O)(=O)c2ccccc21 do in these assays?
Tau fibril FP: 12.3%; Tau ThT inhib: 14.1µM*; Tau fluor cs: -23.4%

What do the screens show for `O=C(CSc1nc2ccccc2s1)Nc1ccc(Cl)c(C(=O)O)c1`?
Coupling enz: 11.1; Tau fibril FP: -3.4%; Tau ThT inhib: -10.4%; Tau fluor cs: -11.6%

Results for COc1cc(/C=N/Nc2nc(C)cc(C)n2)cc(OC)c1OC ?
Coupling enz: -2.5

What do the screens show for `CCCC(C)C(=O)Nc1nc(C)c(-c2csc(Nc3cc(OC)ccc3OC)n2)s1` (configuration not stated)?
Coupling enz: 0.4; Tau fibril FP: inconclusive; Tau ThT inhib: inconclusive; Tau fluor cs: 8.91µM*[quencher]

Results for COC(=O)C(Cc1ccccc1)OS(N)(=O)=O (configuration not stated) ?
Coupling enz: 0.0

How did COc1ccc(-c2nc(C#N)c(NCCc3ccccc3)o2)cc1OC do in these assays?
Coupling enz: -4.5; Tau fibril FP: inconclusive; Tau ThT inhib: inconclusive; Tau fluor cs: 15.8µM*[quencher]

Results for COc1cc(OC)c(NC(=O)Cn2c(=O)cc(C)c3c(C)nn(-c4ccc(C)cc4)c32)cc1Cl ?
Tau fibril FP: -8.6%; Tau ThT inhib: 2.3%; Tau fluor cs: 1.5%

How did Cc1nc(N)sc1-c1csc(Nc2cccc(C(=O)O)c2)n1 do in these assays?
Coupling enz: -24.9

How did CCCc1cc(=O)[nH]c(SCC(=O)CSc2nc(CCC)cc(=O)[nH]2)n1 do in these assays?
Coupling enz: 1.2; Tau fibril FP: inconclusive; Tau ThT inhib: 15.8µM*; Tau fluor cs: -26.2%

What do the screens show for `COc1ccc(C(=O)NCC(c2ccc3c(c2)OCO3)N2CCN(C)CC2)cc1OC` (configuration not stated)?
Tau fibril FP: -2.1%; Tau ThT inhib: 4.4%; Tau fluor cs: 3.1%

How did CCN1/C(=C/c2ccc3cc(C)ccc3[n+]2CC)Sc2ccccc21 do in these assays?
Coupling enz: 6.2; Tau fibril FP: inconclusive; Tau ThT inhib: 17.8µM*; Tau fluor cs: 14.1%

How did CN(C)c1ccc(/C=N/NC(=O)COc2ccccc2)cc1 do in these assays?
Coupling enz: 1.2; Tau fibril FP: -0.6%; Tau ThT inhib: inconclusive; Tau fluor cs: -16.6%

What do the screens show for `O=C(COCc1cc(-c2cccs2)on1)N1CCN(c2ccccc2)CC1`?
Tau fibril FP: -4.5%; Tau ThT inhib: inconclusive; Tau fluor cs: -21.2%

Results for O=C(NCC(c1cccnc1)N1CCc2ccccc2C1)C(=O)Nc1cccc(Cl)c1 (configuration not stated) ?
Tau fibril FP: -4.3%; Tau ThT inhib: inconclusive; Tau fluor cs: -11.5%

How did Fc1cc(NC(=S)NCc2ccc(CNC(=S)Nc3ccc(Cl)c(F)c3)cc2)ccc1Cl do in these assays?
Coupling enz: 0.5; Tau fibril FP: 3.98µM*; Tau ThT inhib: 17.0%; Tau fluor cs: -23.7%

How did CC(=O)N1CCN(c2ccc(Nc3ncnc4c3oc3ccccc34)cc2)CC1 do in these assays?
Coupling enz: -6.3; Tau fibril FP: 3.4%; Tau ThT inhib: 4.47µM*; Tau fluor cs: inconclusive

What do the screens show for `O=C(Nc1ccc(-c2csc(Nc3ccccc3)n2)cc1)c1cccc(C(F)(F)F)c1`?
Coupling enz: -5.3; Tau fibril FP: 1.1%; Tau ThT inhib: inconclusive; Tau fluor cs: inconclusive

How did COc1cc(OC)c(OC)cc1/C=N/N(C)c1ccccc1 do in these assays?
Coupling enz: -2.8; Tau fibril FP: inconclusive; Tau ThT inhib: inconclusive; Tau fluor cs: 15.8µM*[quencher]

What do the screens show for `COc1ccc(NC(=O)CCS(=O)(=O)c2cc3c(cc2C)NC(=O)CO3)cc1Cl`?
Tau fibril FP: -6.7%; Tau ThT inhib: -15.5%; Tau fluor cs: inconclusive

Results for CCN1CCN(c2cc(C)c3cc(NC(=O)c4cnccn4)ccc3n2)CC1 ?
Coupling enz: -1.6; Tau fibril FP: 1.5%; Tau ThT inhib: inconclusive; Tau fluor cs: -13.6%

Results for N#CC(C#N)=Cc1ccc(-c2ccc(S(=O)(=O)N=C(N)N)cc2)o1 ?
Coupling enz: 4.5; Tau fibril FP: 8.0%; Tau ThT inhib: 20µM*; Tau fluor cs: inconclusive

What do the screens show for `O=C(c1cccs1)[C@@H]1[C@@H]2C(=O)N(Cc3ccc4c(c3)OCO4)C(=O)[C@@H]2C2c3ccccc3C=CN21` (some centres not stated)?
Coupling enz: -37.7*; Tau fibril FP: inconclusive; Tau ThT inhib: 22.4µM*; Tau fluor cs: inconclusive

Results for N#CC1=C(N)C(C#N)(C#N)[C@H](c2cccnc2)[C@H]2CN(C(=O)OCc3ccccc3)CC=C12 ?
Coupling enz: 0.2; Tau fibril FP: inconclusive; Tau ThT inhib: 15.8µM*; Tau fluor cs: -16.0%

Results for CC(C)C[C@@H](CC(=O)N[C@@H](CCC(=O)O)CC(=O)O)NC(=O)[C@@H]1CCCC[C@H]1NC(=O)C[C@H](CCCN)NC(=O)C[C@H](Cc1c[nH]c2ccccc12)NC(=O)[C@@H]1CCCC[C@H]1N ?
Coupling enz: 2.0; Tau fibril FP: 1.2%; Tau ThT inhib: -4.0%; Tau fluor cs: -4.9%

What do the screens show for `CC1=C(C(=O)O)N2C(=O)C(NC(=O)C(N)c3ccc(O)cc3)C2SC1` (configuration not stated)?
Coupling enz: -1.4; Tau fibril FP: inconclusive; Tau ThT inhib: 28.2µM*; Tau fluor cs: inconclusive

How did Cc1ccc(NC(=O)CCC(=O)N2Cc3ccccc3Oc3ncccc32)cc1F do in these assays?
Tau fibril FP: -4.1%; Tau ThT inhib: 1.6%; Tau fluor cs: -14.3%

Results for CCSc1nnc(NC(=O)C(C)C)s1 ?
Coupling enz: 1.4; Tau fibril FP: -0.8%; Tau ThT inhib: -2.1%; Tau fluor cs: -3.2%

Results for COc1ccc(-c2noc(CCCC(=O)Nc3cccc(Cl)c3C)n2)cc1 ?
Tau fibril FP: -12.6%; Tau ThT inhib: -14.7%; Tau fluor cs: -8.0%
